Inconclusive results are not listed. Activity calls are given as the source filed them. Unless noted, calls follow the shape of the full dose curve.

The nature of assay [1]: qHTS for Inhibitors of the Functional Ribonucleoprotein Complex (vRNP) of Lassa (LASV) Arenavirus: LASV Primary Screen - GLuc reporter signal (AID 1347082; calls by dose curve; tested in HEK293 reporter line; also: nearly all actives have a fitted effect of over 60% in size; also: potency is read from the fitted curve at half-maximal effect). On the technique in general: qHTS replaces the single test concentration by a dilution series.
A short description of assay [2]: qHTS for Inhibitors of the Functional Ribonucleoprotein Complex (vRNP) of Lassa (LASV) Arenavirus: Viability assay - alamar blue signal for LASV Primary Screen (AID 1347083; calls by dose curve; tested in HEK293 reporter line; also: nearly all actives have a fitted effect of over 80% in size; also: potency is read from the fitted curve at half-maximal effect).
Assay [3] can be described thus: qHTS for Inhibitors of the Functional Ribonucleoprotein Complex (vRNP) of Lymphocytic Choriomeningitis Arenaviruses (LCMV): Viability assay - alamar blue signal for LCMV Primary Screen (AID 1347085; calls by dose curve; tested in HEK293 reporter line; also: nearly all actives have a fitted effect of over 80% in size; also: potency is read from the fitted curve at half-maximal effect).
The target of assay [4] is Nucleoprotein (Lymphocytic choriomeningitis virus (strain Armstrong)) (UniProt P09992). Put plainly: qHTS for Inhibitors of the Functional Ribonucleoprotein Complex (vRNP) of Lymphocytic Choriomeningitis Arenaviruses (LCMV): LCMV Primary Screen - GLuc reporter signal (AID 1347086). Also: series mostly up to about 57 µM; nearly all actives have a fitted effect of over 70% in size.
Nucleoprotein (Lymphocytic choriomeningitis virus (strain Armstrong)), sequence (P09992 whole entry, looked up): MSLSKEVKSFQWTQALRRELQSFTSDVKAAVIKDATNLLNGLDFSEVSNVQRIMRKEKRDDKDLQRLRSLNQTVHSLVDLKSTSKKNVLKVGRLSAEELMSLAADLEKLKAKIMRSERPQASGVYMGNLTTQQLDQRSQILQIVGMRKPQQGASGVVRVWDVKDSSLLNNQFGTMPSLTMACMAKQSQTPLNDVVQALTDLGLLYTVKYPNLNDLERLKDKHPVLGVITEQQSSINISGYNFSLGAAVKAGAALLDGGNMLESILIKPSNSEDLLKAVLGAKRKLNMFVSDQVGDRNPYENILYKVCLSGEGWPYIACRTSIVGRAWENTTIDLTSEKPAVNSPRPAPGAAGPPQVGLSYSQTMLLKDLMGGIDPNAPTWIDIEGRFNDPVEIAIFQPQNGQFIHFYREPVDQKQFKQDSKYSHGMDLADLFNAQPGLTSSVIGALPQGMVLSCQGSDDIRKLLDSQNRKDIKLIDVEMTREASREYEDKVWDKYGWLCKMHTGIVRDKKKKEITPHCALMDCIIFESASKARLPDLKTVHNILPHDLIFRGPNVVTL

With `CCCCCCC1CCC(=O)O1` (centres undefined), the Potency entry in assay [1], in assay [2] and in assay [3] was “inactive” each time.

In the case of `C=C(C)C(Cc1c(OC)ccc(C(=O)/C=C/c2ccc(O)cc2)c1O)OO` (centres undefined), the Potency entry in assay [1], in assay [2] and in assay [3] was “inactive” each time.

Regarding `CC(=O)OC1CCC2(C)C(COc3ccc4ccc(=O)oc4c3)C(C)(O)CCC2C1(C)C` (centres undefined), the Potency entry in assay [1], in assay [2] and in assay [3] was “inactive” throughout.

For `CNC(=O)Nc1ccc(Cl)c(Cl)c1`, the Potency result in assay [1] and in assay [2] was “inactive” in each case.

As for `O=C(C=Cc1ccc(O)cc1)c1ccc(O)cc1O`, the Potency entry in assay [1], in assay [2] and in assay [3] was “inactive” each time.

For the molecule `CC(=O)O[C@@]12CO[C@@H]1C[C@H](OC1OCC(O)C(O)C1O)[C@@]1(C)C(=O)[C@H](O)C3=C(C)[C@@H](OC(=O)[C@H](O)[C@@H](NC(=O)c4ccccc4)c4ccccc4)C[C@@](O)([C@@H](OC(=O)c4ccccc4)C12)C3(C)C` (some centres undefined), the Potency entry in assay [1] was “inactive”. In assay [2], the Potency is 20 µM (active).

In the case of `CCC(=C(CC)c1ccc(O)cc1)c1ccc(O)cc1`, in assay [1], the Potency entry was “inactive”. In addition, the figures for the Potency in assay [2] and in assay [3] were 0.0153 µM (active) and 0.0137 µM (active), respectively.

For `COC(=O)c1ccc2c(c1)C(NC(C)=O)CCc1cc(OC)c(OC)c(OC)c1-2` (centres undefined), the Potency entry in assay [1] and in assay [2] was “inactive” throughout.

As to `CC(=O)O[C@@H]1CC[C@@]2(C)[C@H](C1)[C@H](OC(C)=O)C[C@@H]1[C@@H]2C[C@H]2[C@@H]3CN4C[C@H](C)CC[C@H]4[C@H](C)[C@H]3CC[C@@]12O`, the Potency entry in assay [1] and in assay [2] was “inactive” throughout.

Take `CC[C@@H](O)C[C@H]1CCC[C@@]2(C[C@@H]3OC(=O)/C=C/[C@@](C)(O)[C@@H](O)[C@H](C)[C@@H](O)[C@H](OC4CCC(N(C)C)C(C)O4)[C@@H](O)[C@](C)(O)CCCCC/C=C/[C@@H]4CC(C)(C)O[C@@]4(O)C[C@H](O2)[C@H]3C)O1` (some centres undefined): the Potency result in assay [1], in assay [2], in assay [3] and in assay [4] was “inactive” each time.

For `Nc1ccn([C@@H]2O[C@H](CO)[C@H](O)C2(F)F)c(=O)n1`, the Potency entry in assay [1] was “inactive”. In addition, the Potency in assay [2] and in assay [3] was 0.968 µM (active) each time.

On to `CC(=O)c1ccc[nH]1`, for which the Potency result in assay [1] and in assay [2] was “inactive” each time.

In the case of `C=C[C@@H]1CN2CC[C@@H]1C[C@H]2[C@H](O)c1ccnc2ccc(OC)cc12`, the Potency result in assay [1], in assay [2], in assay [3] and in assay [4] was “inactive” throughout.

In the case of `CCC12CCCN3CCC4(C(=C(C(=O)OC)C1)Nc1ccccc14)C32` (centres undefined), the Potency result in assay [1], in assay [2] and in assay [3] was “inactive” in each case.

In the case of `COc1cccc2c1C(=O)c1c(O)c3c(c(O)c1C2=O)C[C@@](O)(C(=O)CO)C[C@H]3O[C@H]1C[C@H](N)[C@H](O)[C@H](C)O1`, the Potency was 13.7 µM (active) in assay [1], 1.09 µM (active) in assay [2] and 0.863 µM (active) in assay [3].

For the molecule `CN1CCC[C@H]1CCO[C@](C)(c1ccccc1)c1ccc(Cl)cc1`, the Potency entry in assay [1], in assay [2], in assay [3] and in assay [4] was “inactive” each time.

Regarding `COc1ccnc2[nH]cc(C(=O)C(=O)N3CCN(C(=O)c4ccccc4)C[C@@H]3C)c12`, the Potency entry in assay [1] and in assay [2] was “inactive” throughout.

Regarding `CCCCCCC[C@@H](C/C=C/CCC(=O)N(C)C/C(=C/Cl)C/C(=C\C(=O)N1C[C@H](O)CC1=O)OC)OC`, the Potency entry in assay [1], in assay [2] and in assay [3] was “inactive” each time.

Turning to `COc1ccc(C(=O)OCCc2ccc(O)cc2)cc1`, the Potency entry in assay [1], in assay [2], in assay [3] and in assay [4] was “inactive” each time.

`O=c1c(-c2ccc(O)cc2)coc2c(C3OC(CO)C(O)C(O)C3O)c(O)ccc12` (centres undefined): the Potency result in assay [1] and in assay [2] was “inactive” each time.

Turning to `COc1ccc([C@@H]2CC(=O)c3c(O)cc(O[C@@H]4O[C@H](CO)[C@@H](O)[C@H](O)[C@H]4OC4O[C@@H](C)[C@H](O)[C@@H](O)[C@H]4O)cc3O2)cc1O` (some centres undefined), the Potency result in assay [1] and in assay [2] was “inactive” throughout.
